# Values joined by “and” are separate entries in the source; they are usually repeats but may differ in a detail not shown here. Equal entries are not always repeated. Potency and affinity values are given separately.
# Legend:
# Klebsiella pneumoniae = details: Concentration 32 ug.mL-1, ASSAY_TEST Inhibition of Bacterial Growth, detection method Absorption (OD600), MEDIA CAMHB, plate type 384well, NBS, CORNING #3640, time 18 hr
# Candida albicans = details: 32 ug/mL
# Cryptococcus neoformans = details: Concentration 32 ug.mL-1, ASSAY_TEST Inhibition of Fungal Growth, detection method Resazurin, Absorption (OD600-OD570), plate type 384well, NBS, CORNING #3640
Structure (SMILES),Inhibition (Klebsiella pneumoniae) [%],Inhibition (Candida albicans),Inhibition (Cryptococcus neoformans) [%],Inhibition (Klebsiella pneumoniae; 32 ug/mL),Inhibition (Cryptococcus neoformans; 32 ug/mL)
CCCCCCCC1CN(S(=O)(=O)c2ccc(C)cc2)N(C(=O)OC(C)(C)C)C1O (configuration not stated),-2.15,2.88%,-7.05,,
Cc1ccc(S(=O)(=O)N2CC(C)C(=O)N2S(=O)(=O)c2ccc(C)cc2)cc1 (configuration not stated),,7.75% and 4.44%,,2.85% and 1.74%,-9.56% and 1.92%
O=C(OCc1ccccc1)N1OC(O)C2CCCCC21 (configuration not stated),8.05,6.56%,-9.13,,
Cc1ccc(S(=O)(=O)N2CC(Cc3ccccc3)C(=O)N2S(=O)(=O)c2ccc(C)cc2)cc1 (configuration not stated),,,,-3.35% and -1.6%,-1.01% and -2.47%
CC1CN(S(=O)(=O)c2ccc([N+](=O)[O-])cc2)N(C(=O)OC(C)(C)C)C1=O (configuration not stated),,,,7.28% and 7.49% and 8.98%,-7.3% and -1.18% and -10.38%
CCCCCCCC1CN(S(=O)(=O)c2ccc(C)cc2)N(C(=O)OC(C)(C)C)C1=O (configuration not stated),0.4,1.48%,-13.28,,
CC1C(O)N(C(=O)OC(C)(C)C)N(S(=O)(=O)c2ccc([N+](=O)[O-])cc2)C1C (configuration not stated),8.57,3.18%,-8.51,,
CC(C)(C)OC(=O)N1C(O)C(Cc2ccccc2)CN1S(=O)(=O)c1ccc([N+](=O)[O-])cc1 (configuration not stated),,,,9.89% and 6.63% and 13.09%,-4.16% and -1.5% and -1.29%
CC(C)(C)OC(=O)N1C(=O)C(Cc2ccccc2)CN1S(=O)(=O)c1ccc([N+](=O)[O-])cc1 (configuration not stated),,,,6.28% and 7.63% and -5.45%,-5.52% and -6.93% and -6.97%
CCCCCCCC1CN(S(=O)(=O)c2ccc(C)cc2)N(S(=O)(=O)c2ccc(C)cc2)C1O (configuration not stated),2.03,8.32%,-3.29,,
CC1CN(S(=O)(=O)c2ccc([N+](=O)[O-])cc2)N(C(=O)OC(C)(C)C)C1O (configuration not stated),-4.4,0.59%,-8.44,,
CC1CN(C(=O)OCc2ccccc2)OC1O (configuration not stated),4.15,2.95%,-0.06,,
O=C1ON(C(=O)OCc2ccccc2)CC1Cc1ccccc1 (configuration not stated),,4.94% and 2.48%,,2.56% and 10.07%,7.64% and 2.52%
O=C(OCc1ccccc1)N1CC(Cc2ccccc2)C(O)O1 (configuration not stated),0,12.9%,9.21,,
CC1CN(C(=O)OCc2ccccc2)OC1=O (configuration not stated),,,,1.37% and 8.3% and 6.85%,
CC(C)(C)OC(=O)N1C(O)C2CCCC2N1S(=O)(=O)c1ccc([N+](=O)[O-])cc1 (configuration not stated),-0.3,1.02%,-8.39,,

# Reference: ChEMBL document CHEMBL4513145, “CO-ADD screening of Biotechnology Research Centre (C.R.B.t) (Algeria) compounds”
